Screening results: PubChem, National Center for Advancing Translational Sciences (NCATS)
Pf growth 96h: Primary qHTS for delayed death inhibitors of the malarial parasite plastid, 96 hour incubation; P. falciparum luciferase reporter growth, 96 h; Potency, µM (doses to about 28.7 µM), for the others: at the highest dose activity change, negative = inhibition, actives largely listed as inhibitors; 320,000 compounds, 6.9% hits; AID 504834, 2011; further: potency means the concentration at half of the fitted maximal effect; on the % scale 0 is the no-effect control and ±100 the full control effect
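Erythrocytes infected with luciferase-expressing P. falciparum were dispensed at 2% hematocrit and 0.05% parasitemia (final), then incubated with compounds 96 hours at 37 C in 5% CO2. Luminescence after detection reagent addition reported growth.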
HCV inhibitor: qHTS Assay for Inhibitors of Hepatitis C Virus (HCV); Huh7.5.1 HCVcc-Cre infection, luciferase reporter, 44 h; Potency, µM (doses to about 41.8 µM), inactives show at the highest dose activity change, negative = inhibition, actives largely listed as inhibitors; 340,000 compounds, 3.4% hits; further: potency means the concentration at half of the fitted maximal effect; on the % scale 0 is the no-effect control and ±100 the full control effect
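Infectious HCVcc-Cre (~0.5 moi) was added to cells just after compound, with cells seeded 4 h earlier at 1,000 per well. Luciferase activity after 44 h culture reported infection; substrate was incubated 15 min at room temperature before reading.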
CHX counter: Cycloheximide Counterscreen for Small Molecule Inhibitors of Shiga Toxin; cell reporter, cycloheximide protein synthesis inhibition counterscreen; max response, %; 300,000 compounds, 12% hits; AID 2314, 2010; in the data active means max response mostly above about 13%, no sharp cut-off; inactive means mostly below about 14%; further: read at 38.3 µM for the half of the compounds with a filed dose; 0% is about no effect
HCMV inh: qHTS Assay for inhibitors of the human cytomegalovirus (HCMV) | HFF cells, HCMV-luciferase reporter, 72 h; active compounds read low | activity change, negative = inhibition, % at 57.5 µM | 410,000 compounds, 4.5% hits; in the data active means activity change below about -60%; inconclusive means no clear call, values can overlap the other calls; inactive means above about -39%; further: on the % scale 0 is the no-effect control and ±100 the full control effect
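Two-dose cell screen: HFF monolayers treated with compounds and infected with luciferase-expressing HCMV at 1 PFU/cell, 72 h at 37C, then lysed for luciferase measurement.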
Pf growth 48h: Primary qHTS for delayed death inhibitors of the malarial parasite plastid, 48 hour incubation | P. falciparum luciferase growth in erythrocytes, 48 h | Potency, µM (doses to about 28.7 µM), inactives show at the highest dose activity change, negative = inhibition, most hits filed as inhibitors | 310,000 compounds, 5.9% hits | AID 504832, 2011; further: potency means the concentration at half of the fitted maximal effect; on the % scale 0 is the no-effect control and ±100 the full control effect
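Growth was read as firefly luciferase luminescence after a 48 h, 37 C, 5% CO2 exposure of compounds to reporter-bearing P. falciparum cultures (0.1% parasitemia, 2% hematocrit final) in Albumax-supplemented RPMI 1640.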
Shiga inhibitor: A qHTS for Small Molecule Inhibitors of Shiga Toxin; Vero cells, Shiga toxin protein synthesis inhibition reporter; inhibition, % at 38.7 µM; 290,000 compounds, 9.2% hits; AID 2315, 2010; in the data active means inhibition mostly above about 28%, no sharp cut-off; inactive means mostly below about 43%; further: 0% is about no effect
An asterisk follows results filed as active; i = inactive; ? = inconclusive; · = no result shown. Most compounds without a hit are left out; they make up all but 21% or so of the library. Unless noted, the call rests on the fitted dose curve; in most records, active means well fitted inhibition curve with a large enough effect; inconclusive means small, poorly fitted or top-dose-only effect, or another doubt; inactive means no such curve, though single readings can be large or run the other way.

SMILES	Pf growth 96h	HCV inhibitor	CHX counter	HCMV inh	Pf growth 48h	Shiga inhibitor
C=CCn1c(-c2sccc2C)n[nH]c1=S	3.7%	3.4%	-1.9	?	-11.4%	-7.7
COc1cc(OC)cc(C(=O)Nc2ccccc2-c2nnn(CC(=O)Nc3cc(C)on3)n2)c1	-37.5%	-22.3%	-2.4	-62.7*	?	-9.1
CCOc1ccc(C(=O)Nc2ccccc2NC(C)=O)cc1OCC	15.8%	-15.2%	-2.7	-24.9	2.8%	2.3
O=C(Nc1nc2ccccc2[nH]1)C12CC3CC(CC(C3)C1)C2	·	-2.5%	39.9*	23.8	?	63.2
Cc1ccc2[nH]c(=O)c(CN(Cc3cccnc3)C(=S)NCCCN(C)C)cc2c1	5.6%	1.1%	1.2	-31.8	14.7µM*	-15.0
O=C(CSCc1ccccc1)N1CCN(S(=O)(=O)c2cccc(F)c2)CC1	11.8%	26.5%	·	-21.8	8.9%	·
CC(=O)N1CCN(C(=S)NC(=O)c2ccc(F)cc2)CC1	·	20.2%	·	?	·	·
O=C(/C=C/N1CCOCC1)c1coc2ccccc12	190.3%	5.6%	35.5*	15.6	181.9%	62.7*
Nc1cccc2c(O)cccc12	·	21.8%	·	-102.1*	·	·
Cc1cc(S(=O)(=O)N2CC(=O)N(CCc3ccccc3)C(=O)C2)ccc1F	33.9%	6.3%	-0.9	-89.3*	-3.3%	-11.9
O=C(OCCCN1C(=O)c2ccccc2C1=O)c1ccco1	·	12.8%	1.0	14.0	3.4%	-3.5
CNC1C(O)C(OC2C(NC(=O)C(O)CN)CC(N)C(OC3OC(CN)C(O)C(O)C3O)C2O)OCC1(C)O (stereo not given)	-4.0%	·	·	·	0.4%	·
O=C1NC2(CCSC2)C(=O)N1CC(=O)N(Cc1ccccc1)C1CCS(=O)(=O)C1 (stereo not given)	10.1%	13.5%	-1.5	-31.5	13.5%	22.2
Cc1cccc(-c2nc3c4ccccc4nc(NCc4ccccc4Cl)n3n2)c1	·	·	·	98.5	·	·
O=C(NN1CCOCC1)c1cn(-c2ccccc2)nc1-c1cccs1	31.7%	-13.8%	5.4	-12.6	21.2%	-5.5
CC(C)(C)c1ccc(C(=O)NNC(=O)CCC(=O)Nc2ccccc2)cc1	224.5%	12.8%	19.3*	16.5	149.8%	41.2
COc1ccccc1CNC(=O)CSC1=NCCS1	6.4%	-7.4%	19.0*	-61.3*	31.2%	27.5
O=C(Cc1cccc(NC(=O)C2CCN(C(=O)C3CCCC3)CC2)c1)Nc1cccc(C(=O)N2CCCC2)c1	?	-17.0%	·	2.7	14.7µM*	·
CC(=O)C1=C(O)C(=O)N(c2ccc(Br)cn2)C1c1ccc(F)cc1 (stereo not given)	16.3%	15.2%	37.5*	15.3	66.5%	74.8*
COC(=O)Cn1cc(/C=C(/C#N)C(=O)N2CCOCC2)c2ccccc21	36.7%	6.3%	-0.7	10.0	8.3%	-7.3
COc1cccc2c(=O)n(CC(=O)Nc3ccccc3F)ccc12	25.2%	6.3%	27.0*	29.0	43.4%	22.7*
Cc1ccc(-c2c(C(=O)N/N=C/c3cccc(Cl)c3)nnn2-c2nonc2N)cc1	?	9.6%	-3.2	-23.4	0.0522µM*	-8.9
COc1ccc(C(=O)Nc2ccccc2-c2nnn(CC(N)=O)n2)cc1	·	-11.5%	·	-23.1	·	·
COc1ccccc1C(=O)N1CCN(c2nc3cc(C)c(C)cc3cc2C#N)CC1	10.4µM*	?	-2.7	?	?	1.0
COc1cc(-c2nc3c4ccccc4nc(=S)n3[nH]2)cc(OC)c1OC	-5.0%	-8.4%	2.0	101.4	?	-3.0
SMILES	Pf growth 96h	HCV inhibitor	CHX counter	HCMV inh	Pf growth 48h	Shiga inhibitor
C=CCn1c(SCC(=O)NC2CCS(=O)(=O)C2)nnc1-c1cc2c(s1)CCC(CC)C2 (stereo not given)	37.1%	-7.2%	25.0*	?	46.1%	62.5
CCOc1ccc(S(=O)(=O)N2CCCCC2)cc1NC(=O)CCNC(=O)c1ccco1	?	0.0%	·	-15.3	3.29µM*	·
Cc1onc(-c2ccccc2Cl)c1C(=O)Nc1ccc(N2CCOCC2)cc1	?	-9.2%	-1.4	-13.5	?	-2.2
Cc1cccc(NC(=O)CC2C(=O)NCCN2C(=O)Nc2ccc(Cl)cc2)c1 (stereo not given)	?	6.9%	10.1	-22.9	-8.6%	21.0
Cc1cc(OCc2cc(C(=O)N3CCCCCC3)no2)cc(C)c1Cl	?	·	61.4*	181.0	19.4%	128.0*
COc1ccccc1NS(=O)(=O)c1cccc(NC(=O)c2cc3ccccc3oc2=O)c1	0.0%	6.2%	59.6*	3.7	40.0%	86.8*
O=C(Nc1cccc(F)c1)C1CCCN(C(=O)c2ccc(Cl)cc2)C1 (stereo not given)	?	-26.9%	·	?	?	·
COc1ccc(C2=NO[C@@H]3C(=O)N(C4CCCCC4)C(=O)[C@H]23)cc1OC	?	9.4%	-1.6	23.7	19.3%	-6.4
Cc1ccc(Cc2c(C(C)(C)C)nc3ccc(Br)cn23)cc1	·	·	·	57.7	·	·
CCc1c(C)sc(NC(=O)c2cc(C3CC3)on2)c1C#N	?	-3.1%	-2.8	14.4	·	-9.7
COc1ccc(-n2c(NNC(C)=O)nc3sc4c(c3c2=O)CCCC4)cc1	?	-3.1%	1.8	-7.2	42.7%	-1.1
Cc1ccc(CSc2cn(CC(=O)N3CCCCCC3)c3ccccc23)cc1	·	·	·	18.0	·	·
CCc1ccccc1N(C)C(=O)c1cn(CC(C)C)c(=O)c2cc(OC)c(OC)cc12	·	·	·	-33.5	·	·
Cc1ccc(NC(=O)c2ccccn2)c(Br)c1	i	-26.9%	52.2*	62.4	i	88.7*
Cc1c(C(=O)NC2CCS(=O)(=O)C2)oc2ccccc12 (stereo not given)	8.4%	20.6%	7.8	-11.2	18.6%	-6.9
O=C(COc1ccc2cc(Br)ccc2c1Br)N1CCOCC1	-2.7%	-8.5%	28.6*	-22.1	17.0%	29.9*
CCCCC(=O)N[C@H]1CC[C@@]23CCCN2C(=O)CCC[C@H]3[C@H]1Cc1ccccc1	·	·	·	-3.9	·	·
COc1ccc(COC(=O)C2=C(C)NC(=O)NC2c2ccc(OC)cc2)cc1 (stereo not given)	32.1%	?	-1.2	-64.3*	6.8%	·
CNc1cnc(-c2ccc(F)c(F)c2F)cn1	·	·	·	46.3	·	·
O=C(/C=C/c1cccc([N+](=O)[O-])c1)N1CCOCC1	-19.2%	16.7%	-1.3	-12.5	24.6%	3.5
O=C(NC1CCCC1)c1cccc2c1C(=O)c1ccc(/C=C/c3ccccc3)cc1S2(=O)=O	1.85µM*	-4.1%	·	?	?	·
COc1cccc(NC(=O)CN(C)C(=O)c2ccc(S(=O)(=O)Nc3ccccc3F)cc2)c1	1.8%	6.2%	·	4.7	?	·
